This is part of a sample that, as a whole, favours compounds with a hit. Of some 83,000 tested, about 20% had one in any assay.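 Method: cells in 96-well plates; compound added at one concentration; 48 h incubation; percent growth measured; values under 10 scored active.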 A number with no mark means an inactive call. Calls of active or inactive are those of the source.
Key:
Assay in all cases: NCI-60 one-dose screen, 48 h (100 = growth as untreated, 0 = no growth, -100 = all killed)
Conditions in all cases: 10 µM unless noted
NCI-H23 lung = system: NCI-H23 lung
NCI-H226 lung = system: NCI-H226 lung
NCI-H322M lung = system: NCI-H322M lung
HOP-62 NSCLC = system: HOP-62 NSCLC
NCI-H460 lung = system: NCI-H460 lung
HOP-92 NSCLC = system: HOP-92 NSCLC
A549/ATCC NSCLC = system: A549/ATCC NSCLC
786-0 renal = system: 786-0 renal
COLO 205 colon = system: COLO 205 colon
DU-145 prostate = system: DU-145 prostate
K-562 leukemia = system: K-562 leukemia
MALME-3M melanoma = system: MALME-3M melanoma
MDA-MB-231 breast = system: MDA-MB-231 breast
RXF 393 renal = system: RXF 393 renal
SF-268 CNS = system: SF-268 CNS
SF-295 CNS = system: SF-295 CNS
SF-539 CNS = system: SF-539 CNS
UACC-257 melanoma = system: UACC-257 melanoma
M14 melanoma = system: M14 melanoma

Structure (SMILES)	growth (NCI-H23 lung)	growth (NCI-H226 lung)	growth (NCI-H322M lung)	growth (HOP-62 NSCLC)	growth (NCI-H460 lung)	growth (HOP-92 NSCLC)	growth (A549/ATCC NSCLC)	growth (786-0 renal)	growth (COLO 205 colon)	growth (DU-145 prostate)	growth (K-562 leukemia)	growth (MALME-3M melanoma)	growth (MDA-MB-231 breast)	growth (RXF 393 renal)	growth (SF-268 CNS)	growth (SF-295 CNS)	growth (SF-539 CNS)	growth (UACC-257 melanoma)	growth (M14 melanoma)
C/C(=C\c1ccn(-c2ccc(N)cc2)n1)[C@@H]1C[C@@H]2O[C@]2(C)CCC[C@H](C)[C@H](O)[C@@H](C)C(=O)C(C)(C)[C@@H](O)CC(=O)O1	26.1%	31.7%	18.6%	44.7%	13.3%	48.7%	29.8%	20.2%	1.88% (active)	-8.99% (active)	11.4%	36.7%	33.5%	-0.234% (active)	37.4%	18.6%	-2.33% (active)	59.5%	-17% (active)
CNC(=O)Oc1ccc(C(C)(C)C)cc1OC(=O)NC	100%	93.6%	112%	88.7%	102%	95.2%	90.5%	89.4%	87%	105%	97.6%	104%	105%	108%	105%	98.6%	103%	92%	93.3%
Cc1cc(NC(=O)NCc2ccc(N3C(N)=NC(N)=NC3(C)C)cc2)ccc1S(=O)(=O)F	29.2%	101%	54.7%	23.4%	4.48% (active)	88.9%	-3.03% (active)	26.2%	29.3%	42.7%		56.9%	58.5%		31.6%	27.9%	19.5%		29.5%
COc1cc(/C=N/C2=C(C#N)C(c3ccco3)c3c(c4cc(C)ccc4oc3=O)O2)cc(OC)c1OC (configuration not stated)	95.1%	86.3%	100%	87.3%	103%	59.4%	99.5%	92.5%	118%	107%		97.2%	95.6%		95.2%	92.2%	90.8%	94.2%	93.4%
O=[N+]([O-])c1cnc[nH]1	103%	105%	121%	106%	108%	93.7%	103%	112%	119%	116%	123%	112%	101%	128%	106%	104%	110%	103%	119%
COC(=O)[C@@H](C)C[C@H](Cc1ccccc1)NC(=O)c1nc([C@@H](C[C@H](C(C)C)N(C)C(=O)[C@@H](NC(=O)[C@H]2CCCCN2C)C(C)C)OC(C)=O)sc1C(C)C	24.6%	52.4%	38.1%	11.8%	5.54% (active)	30.6%	2.6% (active)	-6.11% (active)	-61.5% (active)	-0.426% (active)	7.38% (active)	57.5%	2.67% (active)	23.7%	22.1%	-1.35% (active)	-22.2% (active)	50.7%	-26.6% (active)
O=C(CCl)c1ccc([N+](=O)[O-])o1	5.38% (active)	42.9%	98.4%	86.4%	76.3%	-56% (active)	106%	-28.7% (active)	-86% (active)	-30.8% (active)	-36.7% (active)	-54.6% (active)	64.6%	-48.2% (active)	1.57% (active)	92.2%	2.78% (active)	-49.3% (active)	-11.5% (active)
CC(=O)O[C@H](C[C@H](C(C)C)N(C)C(=O)[C@@H](NC(=O)[C@H]1CCCCN1C)C(C)C)c1nc(C(=O)N[C@@H](Cc2ccccc2)C[C@H](C)C(=O)O)c(CCOCc2ccccc2)s1	24.3%	-56.8% (active)	33.5%	29.6%	5.98% (active)	5.5% (active)	13%	7.14% (active)	-42% (active)	-9.34% (active)	7.14% (active)	23.3%	9.48% (active)	18.3%	11.6%	-19.8% (active)	-31.5% (active)	54.5%	-29.4% (active)

Source: PubChem BioAssay (NCI)
